Out of some 360,000 compounds screened, about 16,000 (4.4%) were called active. Another 9% or so got no clear call; they are omitted. For the sample, actives were picked, then their nearest neighbours and some compounds at random. Values without a mark were called inactive. The call rests on the fitted dose curve; in most records, active means well fitted inhibition curve with a large enough effect; inconclusive means small, poorly fitted or top-dose-only effect; inactive means no such curve, though single readings can be large or run the other way.
target: Bromodomain adjacent to zinc finger domain protein 2B (Homo sapiens) (UniProt Q9UIF8); test: qHTS Assay for Inhibitors of BAZ2B; conditions: AlphaScreen BAZ2B-H3K14Ac peptide displacement; series mostly up to 114 µM; activity change, negative = inhibition: at the top concentration; further: nearly all actives have a fitted effect of over 60% in size
Sequence (Q9UIF8 whole entry, looked up, the tested form may be a part): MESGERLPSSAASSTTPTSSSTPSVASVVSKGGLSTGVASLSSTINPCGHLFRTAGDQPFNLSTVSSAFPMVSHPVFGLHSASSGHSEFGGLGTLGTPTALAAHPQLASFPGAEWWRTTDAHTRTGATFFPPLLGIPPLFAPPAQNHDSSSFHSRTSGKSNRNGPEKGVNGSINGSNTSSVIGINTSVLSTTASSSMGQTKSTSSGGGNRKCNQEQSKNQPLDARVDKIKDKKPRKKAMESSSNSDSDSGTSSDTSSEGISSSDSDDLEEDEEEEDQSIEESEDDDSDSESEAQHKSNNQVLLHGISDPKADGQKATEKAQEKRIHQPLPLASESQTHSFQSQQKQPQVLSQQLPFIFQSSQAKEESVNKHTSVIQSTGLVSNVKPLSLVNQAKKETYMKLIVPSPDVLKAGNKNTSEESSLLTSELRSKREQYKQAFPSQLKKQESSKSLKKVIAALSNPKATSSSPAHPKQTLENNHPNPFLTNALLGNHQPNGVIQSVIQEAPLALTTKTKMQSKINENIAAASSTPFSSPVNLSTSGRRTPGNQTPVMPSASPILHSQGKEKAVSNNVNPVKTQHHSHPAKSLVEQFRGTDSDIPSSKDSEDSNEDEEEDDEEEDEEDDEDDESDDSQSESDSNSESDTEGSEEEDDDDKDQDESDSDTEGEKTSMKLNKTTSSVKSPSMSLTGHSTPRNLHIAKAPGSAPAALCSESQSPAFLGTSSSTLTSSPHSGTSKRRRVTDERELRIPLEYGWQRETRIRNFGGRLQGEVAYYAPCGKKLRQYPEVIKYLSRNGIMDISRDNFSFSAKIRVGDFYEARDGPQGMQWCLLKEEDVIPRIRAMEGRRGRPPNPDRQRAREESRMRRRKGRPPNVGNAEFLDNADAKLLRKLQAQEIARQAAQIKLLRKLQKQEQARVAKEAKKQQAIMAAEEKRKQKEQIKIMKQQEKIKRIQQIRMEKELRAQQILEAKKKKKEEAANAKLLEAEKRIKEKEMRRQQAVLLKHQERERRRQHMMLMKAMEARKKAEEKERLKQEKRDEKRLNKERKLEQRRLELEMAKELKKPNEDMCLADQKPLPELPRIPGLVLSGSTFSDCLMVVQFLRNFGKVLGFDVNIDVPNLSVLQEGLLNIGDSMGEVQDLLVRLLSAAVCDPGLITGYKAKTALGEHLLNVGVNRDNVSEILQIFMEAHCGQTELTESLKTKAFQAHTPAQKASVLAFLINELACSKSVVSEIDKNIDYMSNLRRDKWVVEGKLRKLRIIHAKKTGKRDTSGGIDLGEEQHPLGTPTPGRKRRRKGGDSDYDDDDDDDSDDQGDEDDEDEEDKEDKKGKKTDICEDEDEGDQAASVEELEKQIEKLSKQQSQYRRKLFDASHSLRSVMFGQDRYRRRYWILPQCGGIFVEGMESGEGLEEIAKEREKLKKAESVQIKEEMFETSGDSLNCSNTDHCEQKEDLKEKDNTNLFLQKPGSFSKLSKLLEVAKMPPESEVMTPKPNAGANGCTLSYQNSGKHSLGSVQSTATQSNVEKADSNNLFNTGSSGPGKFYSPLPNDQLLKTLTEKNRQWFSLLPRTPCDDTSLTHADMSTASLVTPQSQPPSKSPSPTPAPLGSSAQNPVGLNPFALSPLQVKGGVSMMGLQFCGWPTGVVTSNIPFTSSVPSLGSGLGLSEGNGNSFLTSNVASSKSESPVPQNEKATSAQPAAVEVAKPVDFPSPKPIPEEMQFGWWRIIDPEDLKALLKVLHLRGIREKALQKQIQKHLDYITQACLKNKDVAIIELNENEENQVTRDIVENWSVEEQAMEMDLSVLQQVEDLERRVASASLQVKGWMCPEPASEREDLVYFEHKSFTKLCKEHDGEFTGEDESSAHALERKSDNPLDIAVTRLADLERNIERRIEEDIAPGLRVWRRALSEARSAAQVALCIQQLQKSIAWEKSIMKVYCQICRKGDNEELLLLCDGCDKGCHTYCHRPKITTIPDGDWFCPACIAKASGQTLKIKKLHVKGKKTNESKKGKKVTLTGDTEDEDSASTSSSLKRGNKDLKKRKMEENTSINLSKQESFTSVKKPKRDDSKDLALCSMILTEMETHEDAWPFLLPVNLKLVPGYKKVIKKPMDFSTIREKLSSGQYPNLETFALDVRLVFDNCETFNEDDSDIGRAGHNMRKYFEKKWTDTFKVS
Summary of the method: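 Compounds, titrated to a top concentration of 110 uM, were incubated 30 min at room temperature with preformed BAZ2B/acetyl-K14 H3 peptide complex (50 nM each). Proximity signal was measured by AlphaScreen after 20 min with beads.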
On the % scale 0 is the no-effect control and ±100 the full control effect; potency means the concentration at half of the fitted maximal effect.

| Compound | activity change, negative = inhibition | Potency |
| --- | --- | --- |
| CC1(C)NC(=O)N(CCOc2cccc(Oc3ccccc3)c2)C1=O | 2.52% | – |
| N#Cc1ccccc1Cn1cnc2nc3c(cc2c1=O)CCCC3 | -3.89% | – |
| Cn1c(=O)sc2cc(NS(=O)(=O)c3ccc(C(C)(C)C)cc3)ccc21 | -24% | – |
| CC(C)c1ccc(OCC(=O)N(Cc2ccc(N(C)C)cc2)C2CCS(=O)(=O)C2)cc1 (stereo unspecified) | – | 28.2 µM (active) |
| CCCCCC(=O)Nc1ccc(S(=O)(=O)Nc2ccc(Cl)nn2)cc1 | -1.75% | – |
| Cc1cccc(-c2nc(SCc3ccc(Br)cc3)n3[nH]c(=O)cc3n2)c1 | -0.89% | – |
| Cc1cc(C)cc(NS(=O)(=O)c2cc3c(cc2C)NC(=O)CO3)c1 | -32.2% | – |
| Cc1cc(OCCCCOc2ccc(C#N)cc2)ccc1[N+](=O)[O-] | 0.416% | – |
| COc1ccc(Cn2cc(C(=O)c3ccc(C)cc3)c(=O)c3cc(OC)c(OC)cc32)cc1 | -29.8% | – |
| O=C(/C=C/c1ccccc1)N1CCN(Cc2cc(=O)n3nc(-c4ccccc4F)sc3n2)CC1 | 3.61% | – |
| CCc1cnc2c(c1SCC(=O)c1ccccc1)c(=O)n(C)c(=O)n2C | -11.3% | – |
| Cc1ccc(C)c(Cn2c(C)c(CNCc3ccc(F)cc3)c(C(=O)O)c2C)c1 | -35% | – |
| C/C=C(/C)C(=O)Nc1cccc(C2=NOC3(C2)C[C@@H](C(N)=O)N(C(=O)C2(C)CC2)C3)c1 (stereo partly specified) | 5.04% | – |
| O=C1N=C(N2CCCC2)S/C1=C\c1cccc(Br)c1 | -1.32% | – |
| CCC1CCCCN1Cc1c(O)ccc2c(=O)c(Oc3ccccc3Cl)c(C(F)(F)F)oc12 (stereo unspecified) | 8.59% [at 57.1 µM] | – |
| Cc1ccc(Nc2cc(C)nc3c(C)ccc([N+](=O)[O-])c23)cc1 | – | 10 µM (active) |
| COc1ccc(OCCCn2c(C)nc3cc(C)c(C)cc32)cc1 | -28.9% | – |
| CCOc1cccc2cc(-c3cn4c(n3)sc3cc(C)ccc34)c(=O)oc12 | -17.3% | – |
| CCc1nnc2c3ccccc3nc(N3CCN(c4ccc(C)cc4C)CC3)n12 | 4.68% [at 57.1 µM] | – |
| N#Cc1ccccc1CN1C(=O)S/C(=C/c2cccn2-c2cccc(C(=O)O)c2)C1=O | – | 25.1 µM (active) |
| O=C(CS(=O)(=O)c1cccc2nsnc12)N1CCN(c2cccc(Cl)c2)CC1 | -28.5% | – |
| CCOc1ccc(NC(=O)c2c(NC(=O)Cc3ccccc3)sc3c2CCC(C)C3)cc1 (stereo unspecified) | -21.1% | – |
| O=C(NCCCn1ccnc1)C(=O)NCC1OCCN1S(=O)(=O)c1cc(F)ccc1F (stereo unspecified) | – | 7.94 µM (active) |
| CCOC(=O)c1c(NC(=O)CSc2nnc(CN3CCOCC3)n2C)sc2c1CCCC2 | -26.7% | – |
| CCOc1cccc(C(=O)Nc2nnc(S(=O)(=O)N(C)c3ccc(C)cc3)s2)c1 | -2.91% | – |
| O=C(CCS(=O)(=O)c1ccc(Br)cc1)NCCc1ccc(Cl)cc1 | – | 50.1 µM (active) |
